102 compounds from PubChem BioAssay AID588676 (Johns Hopkins Ion Channel Center, 2011) can be followed below.

The structures appear in SMILES notation. The campaign covered roughly 310,000 compounds. About 3,900 (1.3%) were called active.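 Rule for the calls: active = calcium-response B-score plate-corrected more than 3 library SD below zero, starting fluorescence within 5 deviations, no agonist response on first addition; inactive = the rest.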 The list comes from a sample in which actives are over-represented; it also holds similar structures and randomly drawn compounds.

Mas-related G-protein coupled receptor member X1 (Homo sapiens), sequence (Q96LB2 whole entry, looked up): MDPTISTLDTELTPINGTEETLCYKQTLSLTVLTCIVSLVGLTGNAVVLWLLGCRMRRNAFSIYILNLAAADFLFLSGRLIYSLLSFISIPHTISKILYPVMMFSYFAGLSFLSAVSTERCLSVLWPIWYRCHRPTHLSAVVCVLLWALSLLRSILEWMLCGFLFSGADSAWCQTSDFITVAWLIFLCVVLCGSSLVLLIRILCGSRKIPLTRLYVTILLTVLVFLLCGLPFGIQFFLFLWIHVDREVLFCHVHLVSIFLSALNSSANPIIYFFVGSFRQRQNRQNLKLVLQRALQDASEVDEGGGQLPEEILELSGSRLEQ

The experiment concerns the target Mas-related G-protein coupled receptor member X1 (Homo sapiens) (UniProt Q96LB2). Description: antagonists of human MrgX1 receptor, primary screen, HEK293 cells, Fluo-4 calcium flux (AID 588676).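 For B-score: peak minus trough fluorescence over baseline after final BAM8-22 challenge near maximal dose.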 Particulars: Fluo-4, BAM8-22 antagonism, at 10 µM; stronger effect = lower value. Background: Calcium assays in cells follow changes in intracellular calcium, usually with a dye or a luminescent sensor.
With `CC1CCC(NC(=O)C2c3ccccc3C(=O)N2Cc2ccc3c(c2)OCO3)CC1` (configuration not stated), the B-score result is “inactive”.

`NS(=O)(=O)c1ccc(CCNC(=S)Nc2ccc(S(N)(=O)=O)cc2)cc1`: the B-score result is “inactive”.

With `CCOc1cc2c(Cl)ncnc2c(OCC)c1OCC`, the B-score result is “inactive”.

Regarding `CC1CCC2CCCCC2N1C(=O)c1cc([N+](=O)[O-])cc([N+](=O)[O-])c1` (configuration not stated), the B-score entry was “inactive”.

In the case of `C(=N\n1cnnc1)/c1cccnc1`, the B-score was -4.63 (active).

Regarding `COCC1CCN(C(=O)CCc2nnc(C3(c4ccc(Cl)cc4)CCC3)o2)C1` (configuration not stated), the B-score result is “inactive”.

Turning to `CCOC(=O)C1=C(c2ccc(OC)cc2)C(=O)c2ccccc2C1=O`, the B-score result was “inactive”.

Regarding `O=S(=O)(NC1CCCC1)c1ccc(-n2cnnn2)cc1`, the B-score result is “inactive”.

On to `CCOc1cc(C(=O)Nc2c(C)ccc3nsnc23)cc(OCC)c1OCC`, for which the B-score entry was “inactive”.

Regarding `CC1(C)CC(=O)C=C(N2CCCC2)C1`, the B-score result was “inactive”.

As for `NC(N)=NCCCc1cn(CC(=O)N2CCNCC2)nn1`, the B-score entry is “inactive”.

On to `Cc1nnc(CN(C)Cc2cn[nH]c2-c2ccc(-c3ccccc3)cc2)o1`, for which the B-score entry is “inactive”.

Turning to `CCCC(=O)N1CCC(CCC(=O)NC2CC2)CC1`, the B-score entry was “inactive”.

For the compound `COc1ccc(-c2cc(C(F)(F)F)nc(S(C)(=O)=O)n2)cc1OC`, the B-score entry was “inactive”.

In the case of `CC(=O)Nc1ccc(NC(=O)COc2ccc(S(=O)(=O)NC(C)c3ccccc3)cc2)cc1` (configuration not stated), the B-score entry is “inactive”.

As to `Cc1ccc(S(=O)(=O)C(C#N)c2nc3ccccc3nc2N2CCCC2)cc1C` (configuration not stated), the B-score is -6.25 (active).

As for `Cc1nn(-c2ccccc2)c2c1C(c1ccc(F)cc1)C(C#N)=C(N)O2` (configuration not stated), the B-score is -13.4 (active).

Regarding `O=C(Nc1cc(C(F)(F)F)ccc1Cl)c1cc2nc3c(c(C(F)(F)F)n2n1)CCCC3`, the B-score result is “inactive”.

Consider `O=C(CN1CCCC1)N1CCN(c2ccccc2)CC1`, for which the B-score result is “inactive”.

With `CCOc1ccc(C(C)=O)cc1COC(=O)CN1C(=O)NC2(CCCC2)C1=O`, the B-score entry is “inactive”.

For `CCc1nnc(NC(=O)CCC(=O)N2CCN(c3cc(C)ccc3C)CC2)s1`, the B-score entry was “inactive”.

Consider `COc1cccc2cc(C(N)=O)/c(=N\NC(=O)c3ccccc3)oc12`, for which the B-score result is “inactive”.

Take `Cc1nn(-c2ccccc2)c(C)c1NC(=O)COC(=O)c1cc(Cl)ccc1O`: the B-score result was “inactive”.

`Cc1cc(N2CCOCC2)nc2ccc(NC(=S)N3CCN(Cc4ccccc4)CC3)cc12`: the B-score result is “inactive”.

`COc1ccc(Br)cc1/C=N/n1c(C)nnc1C`: the B-score entry was “inactive”.

On to `COC(=O)[C@@H]1CC[C@H](C)[C@@H](c2ccc(C)cc2)N1C(=O)c1ccc(/C=N/O[C@H](C)c2cn([C@@H]3COC[C@H]3O)nn2)cc1`, for which the B-score entry is “inactive”.

For the compound `Oc1c(Cl)cc(Cl)c(Cl)c1Cc1c(O)c(Cl)cc(Cl)c1Cl`, the B-score was -8.06 (active).

As for `O=C(NCc1ccncc1)NC12CC3CC(CC(C3)C1)C2`, the B-score result was “inactive”.

Consider `c1ccc(-c2cc3c(NCC4COc5ccccc5O4)ncnc3s2)cc1` (configuration not stated), for which the B-score entry is “inactive”.

As to `O=C(COC(=O)c1cc(-c2cccs2)nn1-c1ccccc1)Nc1cc([N+](=O)[O-])ccc1Cl`, the B-score entry was “inactive”.

On to `COc1ccc(-n2c(SCC(=O)NCc3ccco3)nnc2-c2c[nH]c3ccccc23)cc1`, for which the B-score is -6.52 (active).

As to `COc1ccc(N2CCN(C(=O)c3cn(C)c4ccc(S(=O)(=O)N5CCOCC5)cc4c3=O)CC2)cc1`, the B-score result is “inactive”.

For the compound `CCOc1ccc(NC(=S)N2CCC(NC(=O)c3ccccc3)CC2)cc1`, the B-score entry is “inactive”.

Take `CCOc1ccc(NC(=O)COc2ccc(C(=O)NC3CCCc4ccccc43)cc2OC)cc1` (configuration not stated): the B-score entry was “inactive”.

As for `O=C(NC1CCN(Cc2ccccc2)CC1)c1cc(Br)c(Br)[nH]1`, the B-score entry is “inactive”.

Turning to `c1ccc(COc2ccccc2CNCc2cccnc2)cc1`, the B-score was -6.34 (active).

Consider `Cc1cccc(-n2c(Cc3cc(=O)[nH]c(=O)[nH]3)nnc2SCC(=O)Nc2cccc(C(F)(F)F)c2)c1`, for which the B-score result was “inactive”.

Consider `O=C(Cc1ccccc1)Nc1cccc(NC(=O)c2ccccc2)c1`, for which the B-score entry was “inactive”.

For the compound `O=C(CN1CCN(c2ccc(Cl)cc2)CC1)c1ccccc1`, the B-score entry is “inactive”.

Turning to `CN(C)c1ccc(-n2cccc2/C=N/n2cnnc2)cc1`, the B-score entry was “inactive”.

For `COc1ccc(C2/C(=C(/O)c3ccc4c(c3)CC(C)O4)C(=O)C(=O)N2Cc2ccncc2)cc1` (configuration not stated), the B-score result was “inactive”.

Turning to `COc1ccc(C2CC(c3ccc(Cl)cc3Cl)Nc3nc(N)nn32)cc1OC` (configuration not stated), the B-score entry is “inactive”.

As to `CCOC(=O)Cc1csc(NC(=O)COc2ccc3c(C)cc(=O)oc3c2)n1`, the B-score entry was “inactive”.

In the case of `Cc1cccc(CSc2ccc(-c3cccs3)nn2)c1`, the B-score result was “inactive”.

With `Cc1cccc(N(CC(=O)Nc2ccc(-c3nc4ccc(C)cc4s3)cc2)S(C)(=O)=O)c1`, the B-score result is “inactive”.

For `Cc1no[n+]([O-])c1COc1ccccc1/C=C1\NC(=S)NC1=O`, the B-score entry is “inactive”.

In the case of `COc1ccc(CCNC(=O)C2CCCN(Cc3nc(-c4cccc(Cl)c4)oc3C)C2)cc1OC` (configuration not stated), the B-score result is “inactive”.

Turning to `Cc1nc(N2CCN(c3ccccn3)CC2)c2c(C)c(C(=O)Nc3ccc(F)c(Cl)c3)sc2n1`, the B-score was -5.65 (active).

As for `COc1cc2ccccc2cc1C(=O)N(CCN(C)C)c1nc2c(F)cccc2s1`, the B-score result was “inactive”.

Take `CC(=O)OCCN(CCCn1c(-c2ccncc2)nc2ccccc21)c1nc(-c2ccc(C)cc2)cs1`: the B-score result was “inactive”.

For `CCN(CC)S(=O)(=O)c1ccc(N(C)Cc2cccc(OC)c2OC)nc1`, the B-score result was “inactive”.

Turning to `Cc1ccc(/C=N/NC(=S)Nc2cccc(S(=O)(=O)N(C)C)c2)o1`, the B-score entry is “inactive”.

As for `C=CCn1c(=O)c2ccccc2n2c(SCC(=O)N3CCCc4ccccc43)nnc12`, the B-score entry was “inactive”.

Take `O=C(CSc1ncccn1)NCCc1ccccc1`: the B-score entry is “inactive”.

In the case of `CCOC(=O)c1c(NC(=O)CCC(=O)NCc2ccco2)sc2c1CCCC2`, the B-score result was “inactive”.

For `O=S(=O)(Nc1ccccc1Cl)c1cccc2nsnc12`, the B-score entry was “inactive”.

For the compound `COc1ccc(CC(=O)Nc2nc(-c3ccc(F)c(F)c3)cs2)cc1OC`, the B-score was -5.43 (active).

Consider `Cc1cc(-c2ccc(S(=O)(=O)N3CCN(c4cccc(C(F)(F)F)c4)CC3)s2)on1`, for which the B-score entry is “inactive”.

As for `O=C(Cn1ccc([N+](=O)[O-])n1)NCc1cccs1`, the B-score result was “inactive”.

For `Cc1cccc(N2C(=O)c3ccc(C(=O)Nc4cccc(C(=O)O)c4)cc3C2=O)c1`, the B-score result was “inactive”.

`C=CCNC(=O)c1csc(-c2ccccc2)n1`: the B-score was -6.07 (active).

Take `FC(F)(F)c1cccc(-c2cc3ccccc3nc2N2CCCC2)c1`: the B-score entry was “inactive”.

As for `O=c1[nH]snc1-c1c(Cl)cccc1Cl`, the B-score entry was “inactive”.

Regarding `CCN(CC)c1ccc(C(=O)NNC(=O)CCc2nc3ccccc3c(=O)[nH]2)cc1`, the B-score entry was “inactive”.

As to `O=[N+]([O-])c1ccc(F)cc1Oc1nc(-c2cccnc2)nc2ccccc12`, the B-score entry was “inactive”.

Regarding `CCC1CCCCN1CCNC(=O)c1[nH]c(C)c(C(C)=O)c1C` (configuration not stated), the B-score was -5.1 (active).

On to `O=C(Cc1nc2ccccc2[nH]c1=O)c1ccc(Cl)cc1`, for which the B-score was -5.73 (active).

`Cc1cccc(Nc2nc(-c3ccccc3)cs2)n1`: the B-score result is “inactive”.

On to `CC(=O)Nc1ccc(Oc2ccc3c(c2)C(=O)NC3=O)cc1`, for which the B-score result is “inactive”.

Regarding `Cc1ccc(OCc2nc3ccccc3n2C)cc1`, the B-score result is “inactive”.

Regarding `O=c1[nH]n2c(=O)c3c([nH]c2c1N=Nc1ccccc1)CCC3`, the B-score result was “inactive”.

Consider `O=C(CSc1c2c(nc3ccc(Cl)cc13)CCCC2)NCc1ccco1`, for which the B-score is -6.85 (active).

With `C=C(C)C1CC=C(C)/C(=N/NC(=O)CCCNc2cccc(C)c2)C1` (configuration not stated), the B-score entry is “inactive”.

Regarding `Cc1cc(C)n(CCNC(=O)CC2C(=O)NCCN2Cc2ccc(C)o2)n1` (configuration not stated), the B-score was -4.73 (active).

With `COc1ccc(N2CC(NS(=O)(=O)c3ccc4ccccc4c3)CC2=O)cc1` (configuration not stated), the B-score entry is “inactive”.

Turning to `Cc1cc(N2C(=O)C(O)=C(C(=O)c3ccc(C)o3)C2c2ccc(OCc3ccccc3)cc2)no1` (configuration not stated), the B-score entry is “inactive”.

For the compound `CCOC(=O)c1c(NC(=O)CSc2cn(CC)c3ccccc23)sc2c1CCC2`, the B-score was -6.48 (active).

On to `Cc1ccc(C(=O)C(C)OC(=O)Cc2n[nH]c(=O)c3ccccc23)cc1C` (configuration not stated), for which the B-score result is “inactive”.

In the case of `CCCCn1c(=S)[nH]c2ccccc2c1=O`, the B-score entry was “inactive”.

On to `CCOc1ccc(C(=O)Nc2ccc(S(=O)(=O)Nc3cc(C)on3)cc2)cc1`, for which the B-score entry is “inactive”.

`CCn1c(SCC(=O)NC2CC2)nnc1-c1ccccc1OC`: the B-score result was “inactive”.

For the compound `O=C(COC(=O)c1ncc(Cl)c(Cl)c1Cl)NCc1cccs1`, the B-score result is “inactive”.

Consider `Cc1ccc(C(=O)N2CC(=O)Nc3ccc(F)cc3C2c2ccc(F)cc2)cc1` (configuration not stated), for which the B-score result is “inactive”.

Consider `Cc1cccc(C)c1NC1=NC(=S)N(c2ccc(N(C)C)cc2)C1(C)C`, for which the B-score entry is “inactive”.

On to `COC(=O)c1sc(-c2ccc(C(C)(C)C)cc2)cc1NC(=O)/C=C/C(=O)O`, for which the B-score was -9.91 (active).

On to `CCOC(=O)c1cn(CC(=O)Nc2ccc(C(C)C)cc2)nn1`, for which the B-score result is “inactive”.

For the compound `O=[N+]([O-])c1ccc2c(c1)Nc1nc3ccccc3nc1N2`, the B-score was -4.67 (active).

Turning to `COCCCN(C(=O)Cn1ncc2c(=O)oc3ccc(C)cc3c21)C(C)c1ccncc1` (configuration not stated), the B-score is -9.22 (active).

Take `O=C(CSc1nc2ccc([N+](=O)[O-])cc2[nH]1)c1ccc(Cl)cc1`: the B-score entry is “inactive”.

For `COc1ccc(NS(=O)(=O)c2cc(NC(=O)CC(=O)c3ccc([N+](=O)[O-])cc3)ccc2C)cc1`, the B-score result is “inactive”.

Take `O=C(CCCN1C(=O)c2ccccc2C1=O)Oc1ccc(Cl)cc1`: the B-score entry was “inactive”.

For `Cc1cc(OC(C)C(=O)Nc2ccc(S(=O)(=O)Nc3onc(C)c3C)cc2)cc(C)c1Cl` (configuration not stated), the B-score entry was “inactive”.

As for `N#CC1=C(N)Oc2c(sc3ccccc23)C1c1ccco1` (configuration not stated), the B-score is -4.64 (active).

Consider `CN(C)S(=O)(=O)c1ccc(N2CCCC2)c(C(=O)Nc2cccc(F)c2)c1`, for which the B-score result is “inactive”.

In the case of `CCOc1ccc(C(=O)NC2CCN(S(=O)(=O)CC)CC2)cc1`, the B-score was -5.83 (active).

For the compound `C=CCN1CC(C)/C(=N\O)CC1C` (configuration not stated), the B-score result was “inactive”.

In the case of `O=C(COc1ncnc2ccccc12)NC(=O)NCc1ccccc1`, the B-score entry was “inactive”.

For the compound `COc1ccc(CC(=O)NCc2nnc(SCC(=O)Nc3nccs3)n2C)cc1`, the B-score result was “inactive”.

On to `COc1cc(NC(=O)CN2C(=O)NC(C)(c3ccc(OC(F)F)cc3)C2=O)cc(OC)c1OC` (configuration not stated), for which the B-score result is “inactive”.

Turning to `Oc1cc(O)c2c(c1)OC(c1ccc(O)c(O)c1)C(O)C2` (configuration not stated), the B-score entry is “inactive”.

As for `CC(C)(C)n1nc2c(c1NC(=O)c1ccc(S(=O)(=O)N3CCCC3)cc1)CS(=O)C2` (configuration not stated), the B-score is -5.73 (active).

For `Cc1ccc(C(c2nnnn2CS(=O)(=O)c2ccc(C)cc2)N2CCC(C)CC2)cc1` (configuration not stated), the B-score entry was “inactive”.
